Experimental findings from PubChem BioAssay (EPA / NIEHS) are described below.

“And” between values parts separate entries of the source, which are not always exact repeats. Identical values can stand only once. Where a structure was tested more than once in an assay, its records may differ in their call. The source made the active and inactive calls. The calls were made as follows: active = hit-call score of the fitted dose curve at least 0.9, where 1 is the maximum; inactive = score below 0.9.

Experiment [1] in a line: ATG_CRE_CIS: Attagene CIS-FACTORIAL HepG2 Assay for human cAMP Responsive Element (CRE) binding protein 3 (AID 2282926). Conditions: HepG2 CRE cis-reporter, Attagene multiplexed mRNA; actives raise or lower the signal. The essentials:
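Cells carrying cis-regulated reporter constructs respond through their own endogenous factors. After 24 h treatment, RNA is reverse-transcribed, amplified, labelled and sized by capillary electrophoresis; up- and down-regulation are both scored against vehicle.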

Experiment [2] has as its target CCAAT/enhancer-binding protein beta (Homo sapiens) (UniProt P17676). The experiment can be described thus: ATG_C_EBP_CIS: Attagene CIS-FACTORIAL HepG2 Assay for human CCAAT/Enhancer Binding Protein (C/EBP) beta (AID 2282927). Particulars: HepG2 Attagene cis-factorial transcription factor reporter; actives raise or lower the signal. The essentials:
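Changes in reporter mRNA, rather than exogenous chimeric receptor activity, reflect native C/EBP signalling in transfected HepG2 cells dosed for 24 h; transcripts are detected by RT-PCR and capillary electrophoresis.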

Experiment [3] can be described thus: ATG_CMV_CIS: Attagene CIS-FACTORIAL HepG2 Assay for human CMV (Internal Marker) (AID 2282928).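 Also: endpoint acts as a background internal control marker rather than a target.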 Conditions: HepG2 CMV promoter reporter, transcription factor profiling; actives raise or lower the signal. The essentials:
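Readout: fluorescent reporter cDNA fragments separated by capillary electrophoresis after RT-PCR and HpaI cut. Cells: HepG2 carrying transfected cis-promoter reporter constructs, dosed 24 h. Endpoint serves as background internal-marker control, fit bidirectionally versus DMSO.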

Experiment [4] in a line: ATG_DR4_LXR_CIS: Attagene CIS-FACTORIAL HepG2 Assay for human Liver X Receptor (LXR), DR4 submotif (AID 2282929). Conditions: HepG2 Attagene DR4 cis-reporter, mRNA transcription; actives raise or lower the signal. The gist of the method:
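Total RNA from 24 h-treated, MRTU-transfected HepG2 cells underwent reverse transcription, PCR, fluorescent primer extension and restriction digestion before capillary electrophoresis. Both increases and decreases in reporter signal were fitted against DMSO.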

Experiment [5] has as its target Aryl hydrocarbon receptor (Homo sapiens) (UniProt P35869). Briefly: ATG_Ahr_CIS: Attagene CIS-FACTORIAL HepG2 Assay for human Aryl Hydrocarbon Receptor (Ahr) (AID 2282930). Particulars: HepG2 AhR cis-factorial reporter transcription; actives raise or lower the signal. The essentials: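 HepG2, transient MRTU (cis) transfection, 24 h exposure. RNA → cDNA → PCR → 6-FAM primer extension → HpaI 2 h 37 C → CE. Fit: bidirectional, DMSO baseline.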

A short description of experiment [6]: ATG_AP_1_CIS: Attagene CIS-FACTORIAL HepG2 Assay for human Activator Protein 1 (AP-1) (AID 2282931). Conditions: HepG2 Attagene cis-factorial AP-1 reporter mRNA; actives raise or lower the signal. The gist of the method: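 HepG2, transient cis-reporter transfection; 24 h; readout RT-PCR/CE fluorescence; DMSO baseline, gain and loss fitted.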
Experiment [7] in a line: ATG_AP_2_CIS: Attagene CIS-FACTORIAL HepG2 Assay for human Activator Protein 2 (AP-2) (AID 2282932). Particulars: HepG2 AP-2 cis-reporter, Attagene transcription factor profiling; actives raise or lower the signal. The gist of the method: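 Endogenous transcription factor activity is reported through transfected multiplex reporter constructs in HepG2, after 24 h of compound exposure. Transcripts were quantified by RT-PCR and capillary electrophoresis of fluorescent fragments. Bidirectional fit against DMSO.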

Experiment [8] is described as follows: ATG_BRE_CIS: Attagene CIS-FACTORIAL HepG2 Assay for human Bone Morphogenetic Protein (BMP) Response Element (BRE) (AID 2282933). Conditions: HepG2 BMP response element reporter, Attagene transcription factor profiling; actives raise or lower the signal. The essentials:
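After a 24 h chemical treatment, transiently transfected HepG2 cells were lysed for RNA; reporter transcripts were quantified by fluorescent RT-PCR and capillary electrophoresis, normalised to DMSO.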

Experiment [9] concerns the target Retinoic acid receptor alpha (Homo sapiens) (UniProt P10276). Briefly: ATG_DR5_RAR_CIS: Attagene CIS-FACTORIAL HepG2 Assay for human Retinoic Acid Receptor Alpha (RARE), DR5 submotif (AID 2282934).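 As to AC50: reporter responds to endogenous RAR alpha beta and gamma in HepG2 not RARA alone.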 Particulars: HepG2 Attagene cis-factorial RARE DR5 reporter, mRNA; actives raise or lower the signal. The gist of the method: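 HepG2, transient cis-reporter transfection, 24 h exposure. mRNA readout: RT-PCR, FAM label, HpaI cut, capillary electrophoresis. DMSO baseline, gain/loss fitting.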

Experiment [10] deals with Transcription factor E2F1 (Homo sapiens) (UniProt Q01094). The experiment can be described thus: ATG_E2F_CIS: Attagene CIS-FACTORIAL HepG2 Assay for human E2F Transcription Factor 1 (AID 2282935). Conditions: HepG2 Attagene cis-reporter, E2F reporter RNA transcripts; actives raise or lower the signal. The gist of the method: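 Gain or loss of reporter transcript, fitted against DMSO, reflects E2F1-driven transcription. Transiently transfected HepG2 dosed 24 h before RNA isolation. Quantified by fluorescent RT-PCR products separated by capillary electrophoresis.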
Transcription factor E2F1 (Homo sapiens), sequence (Q01094 whole entry, looked up): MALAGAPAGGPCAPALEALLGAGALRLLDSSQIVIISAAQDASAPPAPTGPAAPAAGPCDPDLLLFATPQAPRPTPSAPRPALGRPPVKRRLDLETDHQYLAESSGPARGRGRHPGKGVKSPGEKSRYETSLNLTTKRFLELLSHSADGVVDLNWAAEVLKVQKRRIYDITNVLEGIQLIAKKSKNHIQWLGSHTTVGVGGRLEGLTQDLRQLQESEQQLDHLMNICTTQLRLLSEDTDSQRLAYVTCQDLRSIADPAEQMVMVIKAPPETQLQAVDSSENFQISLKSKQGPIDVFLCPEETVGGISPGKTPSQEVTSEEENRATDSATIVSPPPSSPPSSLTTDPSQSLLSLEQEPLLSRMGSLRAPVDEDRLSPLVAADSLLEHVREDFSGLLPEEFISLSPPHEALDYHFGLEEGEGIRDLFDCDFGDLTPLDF

CCAAT/enhancer-binding protein beta (Homo sapiens), sequence (P17676 whole entry, looked up): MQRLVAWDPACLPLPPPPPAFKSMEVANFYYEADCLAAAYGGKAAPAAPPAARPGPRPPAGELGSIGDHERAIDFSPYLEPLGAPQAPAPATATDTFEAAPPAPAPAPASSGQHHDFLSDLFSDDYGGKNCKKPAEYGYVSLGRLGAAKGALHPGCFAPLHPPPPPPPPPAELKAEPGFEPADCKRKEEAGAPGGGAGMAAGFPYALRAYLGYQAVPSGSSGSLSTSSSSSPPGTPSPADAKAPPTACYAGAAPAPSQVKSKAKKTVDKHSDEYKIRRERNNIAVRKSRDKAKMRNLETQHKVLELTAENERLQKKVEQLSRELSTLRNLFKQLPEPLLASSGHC
Aryl hydrocarbon receptor (Homo sapiens), sequence (P35869 whole entry, looked up): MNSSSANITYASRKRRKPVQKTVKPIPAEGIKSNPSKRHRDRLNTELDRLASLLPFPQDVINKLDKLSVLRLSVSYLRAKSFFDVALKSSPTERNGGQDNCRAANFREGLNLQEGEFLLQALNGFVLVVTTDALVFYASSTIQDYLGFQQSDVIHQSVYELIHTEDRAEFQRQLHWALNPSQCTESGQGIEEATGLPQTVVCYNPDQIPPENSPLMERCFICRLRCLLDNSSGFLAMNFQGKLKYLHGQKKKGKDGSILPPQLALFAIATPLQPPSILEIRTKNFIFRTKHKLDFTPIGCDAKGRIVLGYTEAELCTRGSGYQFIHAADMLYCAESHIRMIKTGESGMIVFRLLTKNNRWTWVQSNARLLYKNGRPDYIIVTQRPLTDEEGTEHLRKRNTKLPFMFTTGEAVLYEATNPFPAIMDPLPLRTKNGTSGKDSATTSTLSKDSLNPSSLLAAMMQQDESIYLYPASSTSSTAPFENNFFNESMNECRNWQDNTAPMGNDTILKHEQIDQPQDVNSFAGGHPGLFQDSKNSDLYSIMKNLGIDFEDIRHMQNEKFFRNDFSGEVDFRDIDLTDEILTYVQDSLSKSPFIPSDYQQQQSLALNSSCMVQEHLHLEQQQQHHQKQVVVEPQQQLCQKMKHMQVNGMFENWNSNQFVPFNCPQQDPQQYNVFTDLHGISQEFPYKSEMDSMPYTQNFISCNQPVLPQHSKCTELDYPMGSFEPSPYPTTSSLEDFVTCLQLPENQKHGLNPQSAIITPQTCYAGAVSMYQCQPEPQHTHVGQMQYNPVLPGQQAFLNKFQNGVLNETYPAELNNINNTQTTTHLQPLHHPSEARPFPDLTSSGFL
Retinoic acid receptor alpha (Homo sapiens), sequence (P10276 whole entry, looked up): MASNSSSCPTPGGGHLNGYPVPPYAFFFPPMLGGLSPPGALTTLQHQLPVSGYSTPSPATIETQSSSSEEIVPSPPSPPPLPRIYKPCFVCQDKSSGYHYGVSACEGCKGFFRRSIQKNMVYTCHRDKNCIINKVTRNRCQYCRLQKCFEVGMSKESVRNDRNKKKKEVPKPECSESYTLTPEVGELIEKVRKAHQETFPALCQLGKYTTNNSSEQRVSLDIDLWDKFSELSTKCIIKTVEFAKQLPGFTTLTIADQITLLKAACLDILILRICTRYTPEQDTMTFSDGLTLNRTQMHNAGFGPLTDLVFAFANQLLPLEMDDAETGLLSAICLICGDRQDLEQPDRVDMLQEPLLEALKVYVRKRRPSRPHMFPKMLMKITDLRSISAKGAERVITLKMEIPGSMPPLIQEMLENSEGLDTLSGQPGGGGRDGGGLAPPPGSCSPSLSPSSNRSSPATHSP

For `CCCN(CCC)N=O`, the result in experiment [1], in experiment [2], in experiment [3], in experiment [4], in experiment [5] and in experiment [6] was inactive. Besides, the call in experiment [7], in experiment [8], in experiment [9] and in experiment [10] was inactive.
In general, AC50 refers to the concentration giving half of the maximal activity seen. As for `C1CC2OC2CC1C1CO1` (stereo not given), the call in [1], in experiment [2], in [3], in experiment [4], in experiment [6] and in [7] was inactive. Also, the compound was called inactive in experiment [8], in experiment [9] and in experiment [10]. For the same compound, the AC50 in [5] was 81.5 µM (active).
For the compound `Clc1ccc(C(Cl)(Cl)Cl)cc1`, the call in experiment [1], in [2], in experiment [3], in experiment [4], in experiment [5] and in experiment [6] was inactive. The call in experiment [7], in experiment [8], in [9] and in [10] was inactive.
As to `O=C(O)C(F)(F)C(F)(F)C(F)(F)C(F)(F)C(F)(F)C(F)(F)C(F)(F)C(F)(F)C(F)(F)F`, the AC50 in experiment [1] is 62.2 µM (active); in [3], 86.6 µM (active); in experiment [4], 27.3 µM (active) and 23.9 µM (active) and 13.3 µM (active); in experiment [5] it was 69.7 µM (active); in experiment [6] it was 59 µM (active) and 12.1 µM (active); in [7], 46.5 µM (active). The compound was called inactive in experiment [1], in experiment [3], in [5], in experiment [6], in [7] and in experiment [9]. Also, in [10], the result was inactive.
With `O=S(=O)(O)C(F)(F)C(F)(F)C(F)(F)C(F)(F)C(F)(F)C(F)(F)F`, the call in experiment [1], in experiment [2], in experiment [3], in experiment [4], in experiment [5] and in experiment [6] was inactive. Besides, the result in experiment [7] and in experiment [10] was inactive. Besides, the AC50 in [6] was 117 µM (active).
Regarding `CCCCCCCCCc1ccc(O)cc1`, the call in [1], in experiment [2], in experiment [3], in experiment [4], in experiment [5] and in experiment [6] was inactive. Also, the compound was classed as inactive in [7], in [9] and in [10]. Also, the AC50 in experiment [4] was 30.2 µM (active) and 11.1 µM (active); in [6], 178 µM (active); in experiment [7], 169 µM (active).
As for `CCCCCCCCCC[N+](C)(C)CCCCCCCCCC`, the outcome in experiment [1], in experiment [2], in experiment [5], in experiment [9] and in experiment [10] was inactive. Also, the AC50 in [3] is 179 µM (active); in experiment [4], 6.09 µM (active); in experiment [6], 192 µM (active); in [7], 100 µM (active).
With `CCC(C)c1cc([N+](=O)[O-])cc([N+](=O)[O-])c1O` (stereo not given), the AC50 in [1] is 14 µM (active); in experiment [2], 12.5 µM (active); in [3], 19.6 µM (active); in [6], 10.6 µM (active); in experiment [8], 11.8 µM (active); in [9], 13.2 µM (active). The call in [4], in experiment [5], in [7] and in experiment [10] was inactive.
With `C=CC(=O)NCNC(=O)C=C`, the outcome in [1], in experiment [2], in [3], in experiment [4], in experiment [5] and in experiment [6] was inactive. In addition, the result in experiment [7], in experiment [9] and in experiment [10] was inactive.
For `COc1ccc(O)c(C(C)(C)C)c1`, the AC50 in experiment [1] was 100 µM (active); in experiment [2], 100 µM (active); in [3] it was 83.1 µM (active); in experiment [6], 55.5 µM (active). The outcome in [4], in experiment [5], in experiment [7], in experiment [8], in [9] and in experiment [10] was inactive.
For the compound `C[C@]12CCC(=O)C=C1CC[C@@H]1[C@@H]2CC[C@]2(C)C(=O)CC[C@@H]12`, the compound was called inactive in [1], in experiment [2], in experiment [3], in [4], in experiment [5] and in experiment [6]. Moreover, the call in experiment [7], in experiment [9] and in experiment [10] was inactive. Further, the AC50 in experiment [4] was 161 µM (active) and 167 µM (active); in experiment [5] it was 49.8 µM (active); in experiment [7], 45.1 µM (active); in [9], 36.7 µM (active) and 27.5 µM (active).
As for `CCC(C)(c1ccc(O)cc1)c1ccc(O)cc1`, the AC50 in experiment [1] is 53.2 µM (active); in [3] it was 56.5 µM (active) and 56.1 µM (active) and 23.2 µM (active); in experiment [4], 47.5 µM (active) [middle of 4 runs]; in experiment [5] it was 58.9 µM (active); in experiment [6], 59.3 µM (active) and 33.4 µM (active) and 15.6 µM (active). Also, the compound was called inactive in experiment [1], in [3], in experiment [5], in [6], in [7] and in experiment [8]. Besides, the call in experiment [10] was inactive.
As to `CC#Cc1cc(C)nc(Nc2ccccc2)n1`, the compound was classed as inactive in experiment [1], in [2], in experiment [3], in experiment [6], in experiment [7] and in [8]. Besides, the call in [9] and in [10] was inactive. The concentration at half-maximal activity (AC50) in [4] was 75 µM (active); in experiment [5] it was 23 µM (active).
In the case of `Sc1ccccc1`, the call in [1], in experiment [2], in experiment [3], in experiment [4], in [5] and in experiment [6] was inactive. The compound was classed as inactive in experiment [7], in [8] and in experiment [10].
For the compound `O=C(O)C(F)(F)C(F)(F)C(F)(F)C(F)(F)C(F)(F)C(F)(F)C(F)(F)C(F)(F)F`, the result in experiment [1], in experiment [2], in experiment [3], in [4], in experiment [5] and in experiment [7] was inactive. For the same compound, the outcome in experiment [8], in experiment [9] and in experiment [10] was inactive. The half-maximal activity concentration (AC50) in experiment [3] is 62.9 µM (active) and 267 µM (active); in experiment [4] it was 81.9 µM (active) and 50 µM (active); in [6], 50.5 µM (active) and 274 µM (active) and 16.7 µM (active); in experiment [8] it was 248 µM (active); in experiment [10], 55.4 µM (active).
